Test results as given in PubChem BioAssay.
Activity calls are given as the source filed them.

Key:
[1] = system: Plasmodium falciparum Sir2 (PF13_0152, Sir2A); assay: Plasmodium falciparum Sir2A binding compounds – biochemical, small-molecule microarray, 635 nm fluorescence, primary screen (AID 1098); settings: fluorescence 635 nm, higher = more signal;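 note: score merges spot fluorescence intensity with its signal-to-noise ratio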
[2] = probe aDKK1 binding to arrayed compounds – biochemical, biotinylated probe, 635/667 nm fluorescence, primary screen (AID 1099); settings: small-molecule microarray, higher = more signal;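 note: score merges 667nm spot fluorescence with signal to noise across triplicate slides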
[3] = probe aCHRDL2 binding to arrayed compounds – biochemical, biotinylated probe, 635/667 nm fluorescence, primary screen (AID 1100); settings: small-molecule microarray, higher = more signal
[4] = change in splice reporter luminescence, either direction, cell-based, HEK293, spliceosome inhibition project, primary screen (AID 1101); settings: HEK293 splicing luciferase reporter, 24 h, higher = more signal, called active from +8 up or from −8 down;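 note: HEK293 cells carrying a splicing-competent luciferase reporter gene; test concentration not given here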
[5] = target: Fibroblast growth factor 10 (Homo sapiens) (UniProt O15520); assay: compounds binding fibroblast growth factor 10 – biochemical, small-molecule microarray, 635 nm fluorescence, primary screen (AID 1102); settings: FGF10 binding, fluorescence 635 nm, higher = more signal
[6] = system: glycogen synthase kinase-3 (GSK3A per assay name; protocol says GSK3B); assay: compounds binding glycogen synthase kinase-3 – biochemical, small-molecule microarray, 635 nm fluorescence, GSK3A, primary screen (AID 1103); settings: fluorescence 635 nm, higher = more signal; note: the record names both GSK3A and GSK3B
[7] = target: Epidermal growth factor receptor (Homo sapiens) (UniProt P00533); assay: compounds binding epidermal growth factor receptor – biochemical, small-molecule microarray, 635 nm fluorescence, primary screen (AID 1104); settings: EGFR binding, higher = more signal;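 note: score merges 667 nm emission intensity with spot signal to noise over triplicate slides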
[8] = target: Follistatin-related protein 3 (Homo sapiens) (UniProt O95633); assay: compounds binding follistatin-related protein 3 – biochemical, small-molecule microarray, 635 nm fluorescence, primary screen (AID 1105); settings: FSTL3 binding, higher = more signal;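 note: score merges emission near 667 nm and signal to noise per printed spot across three slides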
[9] = target: Dickkopf-related protein 1 (Homo sapiens) (UniProt O94907); assay: small molecules binding DKK1 protein – biochemical, small-molecule microarray, 635 nm fluorescence scan, primary screen (AID 1106); settings: higher = more signal;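 note: score merges emission near 667 nm with signal to noise over three replicate slides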
[10] = system: Inhibin beta A chain (activin A); assay: small molecules binding activin A – biochemical, small-molecule microarray, 635 nm fluorescence scan, primary screen (AID 1107); settings: INHBA, higher = more signal;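 note: mouse activin A protein probed at 4.33 µg/mL on printed slides; score merges bound-protein fluorescence near 667 nm with spot signal-to-noise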
[11] = system: Human papillomavirus type 1a protein E7 (residues 44-93); assay: small molecules binding HPV E7 44-93 – biochemical, small-molecule microarray, residues 44-93, 635 nm fluorescence, primary screen (AID 1108); settings: fluorescence 635 nm, higher = more signal;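 note: E7 fragment applied at 1 µg/mL in TBST for 1 h at 4 C; score combines spot fluorescence with its signal to noise ratio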
[12] = hepatitis C replication reporter changes, two-sided – Huh7 cells, luciferase reporter, HCV replication inhibitor project, primary screen (AID 1109); settings: Huh7 HCV replicon luciferase reporter, 48 h; higher = more signal;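 note: huh7 hepatoma cells harbouring a luciferase neomycin HCV replicon reporter; luciferase luminescence as measure of HCV replicon replication; test concentration not given here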
[13] = target: Left-right determination factor 2 (Homo sapiens) (UniProt O00292); assay: small molecules binding LEFTY2 protein – biochemical, small-molecule microarray, 635 nm fluorescence scan, primary screen (AID 1110); settings: higher = more signal
[14] = target: Calmodulin-1 (Homo sapiens) (UniProt P0DP23); assay: small molecules binding calmodulin-1 with EGTA – biochemical, small-molecule microarray, Cy5-labelled CALM1, profiling panel (AID 1111); settings: Cy5-CALM1 binding fluorescence, higher = more signal;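 note: labelled calmodulin applied in Tris saline Tween buffer holding calcium plus EGTA and DTT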
[15] = target: Calmodulin-1 (Homo sapiens) (UniProt P0DP23); assay: small molecules binding Ca-loaded calmodulin-1 – biochemical, small-molecule microarray, Cy5-labelled CALM1, plus calcium, artefact control for SMM control-protein annotation, profiling panel (AID 1112); settings: Cy5-CALM1 binding fluorescence, higher = more signal;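 note: score merges spot fluorescence with signal to noise from triplicate slides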
[16] = probe aWnt5a binding to arrayed compounds – biochemical, biotinylated probe, 635/667 nm fluorescence, primary screen (AID 1113); settings: small-molecule microarray, higher = more signal;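 note: score merges 667 nm fluorescence intensity with signal-to-noise per printed feature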
[17] = probe aShh binding to arrayed compounds – biochemical, biotinylated probe, 635/667 nm fluorescence, primary screen (AID 1114); settings: small-molecule microarray, higher = more signal;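 note: probe is biotin-labelled aShh protein from a stem cell growth factor screen; measures binding of labelled protein to compounds printed on the slide; score merges feature fluorescence at 667 nm with signal-to-noise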
[18] = probe aNog binding to arrayed compounds – biochemical, biotinylated probe, 635/667 nm fluorescence, primary screen (AID 1115); settings: small-molecule microarray, higher = more signal;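 note: probe is biotinylated aNog protein used at 0.15 µg/mL for 1 h at 4 C; z-score combines 667 nm fluorescence of each spot with its signal to noise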
[19] = target: Torsin-1A-interacting protein 1 (Homo sapiens) (UniProt Q5JTV8); assay: compound microarray binding of lysate hLAP1 – cell lysate, small-molecule microarray, COS7 lysate, 635/667 nm fluorescence, primary screen (AID 1116); settings: 635 nm fluorescence, higher = more signal
[20] = target: Alpha-bungarotoxin (Bungarus multicinctus) (UniProt P60615); assay: compounds binding labelled alpha-BTX control protein – biochemical, small-molecule microarray, Alexa647 label, 635/667 nm fluorescence, artefact control for SMM control protein annotation, profiling panel (AID 1117); settings: alpha-BTX-A647 binding fluorescence, higher = more signal
Chain of Alpha-bungarotoxin (Bungarus multicinctus) (P60615 whole entry, looked up): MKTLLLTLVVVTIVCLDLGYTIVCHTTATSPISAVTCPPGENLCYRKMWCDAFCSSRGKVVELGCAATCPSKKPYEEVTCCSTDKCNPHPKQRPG

Chain of Epidermal growth factor receptor (Homo sapiens) (P00533 whole entry, looked up): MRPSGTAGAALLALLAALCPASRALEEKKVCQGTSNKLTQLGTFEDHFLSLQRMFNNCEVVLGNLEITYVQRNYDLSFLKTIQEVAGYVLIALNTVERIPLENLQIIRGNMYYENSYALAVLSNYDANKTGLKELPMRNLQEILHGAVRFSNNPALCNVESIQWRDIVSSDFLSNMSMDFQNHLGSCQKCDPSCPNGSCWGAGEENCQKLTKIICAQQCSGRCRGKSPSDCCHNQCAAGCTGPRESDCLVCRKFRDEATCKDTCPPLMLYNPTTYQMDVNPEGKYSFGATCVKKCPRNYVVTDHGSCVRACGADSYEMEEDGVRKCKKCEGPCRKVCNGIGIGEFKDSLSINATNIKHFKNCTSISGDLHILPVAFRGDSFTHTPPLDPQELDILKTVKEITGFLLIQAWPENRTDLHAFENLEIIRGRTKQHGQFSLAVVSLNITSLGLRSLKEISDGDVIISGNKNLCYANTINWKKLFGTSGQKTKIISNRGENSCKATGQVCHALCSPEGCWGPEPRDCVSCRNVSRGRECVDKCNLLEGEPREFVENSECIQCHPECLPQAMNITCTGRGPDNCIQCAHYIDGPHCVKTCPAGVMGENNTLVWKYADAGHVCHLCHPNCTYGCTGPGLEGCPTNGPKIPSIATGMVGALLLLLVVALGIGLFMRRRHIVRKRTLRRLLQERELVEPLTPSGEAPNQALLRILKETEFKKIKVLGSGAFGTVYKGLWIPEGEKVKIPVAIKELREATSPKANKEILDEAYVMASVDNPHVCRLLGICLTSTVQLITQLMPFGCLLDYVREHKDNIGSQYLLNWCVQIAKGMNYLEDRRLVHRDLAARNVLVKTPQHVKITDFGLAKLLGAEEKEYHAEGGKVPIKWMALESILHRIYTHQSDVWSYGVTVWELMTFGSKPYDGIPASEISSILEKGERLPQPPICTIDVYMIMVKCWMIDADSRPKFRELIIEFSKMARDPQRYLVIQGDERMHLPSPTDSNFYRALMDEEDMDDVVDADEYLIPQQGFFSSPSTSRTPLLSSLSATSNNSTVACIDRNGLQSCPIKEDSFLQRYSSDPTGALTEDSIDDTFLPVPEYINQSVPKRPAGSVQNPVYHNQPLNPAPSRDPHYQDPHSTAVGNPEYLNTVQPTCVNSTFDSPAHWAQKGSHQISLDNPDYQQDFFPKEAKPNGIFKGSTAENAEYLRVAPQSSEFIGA
Chain of Left-right determination factor 2 (Homo sapiens) (O00292 whole entry, looked up): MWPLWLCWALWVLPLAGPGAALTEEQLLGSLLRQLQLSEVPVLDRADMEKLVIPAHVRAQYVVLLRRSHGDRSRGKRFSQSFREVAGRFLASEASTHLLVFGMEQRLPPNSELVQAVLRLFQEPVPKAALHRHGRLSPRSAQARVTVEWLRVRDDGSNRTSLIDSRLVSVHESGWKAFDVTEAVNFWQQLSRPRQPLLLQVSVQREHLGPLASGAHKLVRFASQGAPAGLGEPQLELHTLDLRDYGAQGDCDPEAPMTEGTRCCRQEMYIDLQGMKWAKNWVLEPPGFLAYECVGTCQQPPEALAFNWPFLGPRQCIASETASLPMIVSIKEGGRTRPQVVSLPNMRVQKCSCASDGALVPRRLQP
Chain of Dickkopf-related protein 1 (Homo sapiens) (O94907 whole entry, looked up): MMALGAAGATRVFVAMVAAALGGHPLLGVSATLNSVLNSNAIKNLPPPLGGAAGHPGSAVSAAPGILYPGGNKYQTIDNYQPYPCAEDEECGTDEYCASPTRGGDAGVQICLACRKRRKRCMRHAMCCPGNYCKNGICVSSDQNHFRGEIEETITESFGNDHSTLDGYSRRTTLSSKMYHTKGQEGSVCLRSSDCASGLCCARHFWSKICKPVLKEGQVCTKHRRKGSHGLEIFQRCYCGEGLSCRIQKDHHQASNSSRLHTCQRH
Chain of Follistatin-related protein 3 (Homo sapiens) (O95633 whole entry, looked up): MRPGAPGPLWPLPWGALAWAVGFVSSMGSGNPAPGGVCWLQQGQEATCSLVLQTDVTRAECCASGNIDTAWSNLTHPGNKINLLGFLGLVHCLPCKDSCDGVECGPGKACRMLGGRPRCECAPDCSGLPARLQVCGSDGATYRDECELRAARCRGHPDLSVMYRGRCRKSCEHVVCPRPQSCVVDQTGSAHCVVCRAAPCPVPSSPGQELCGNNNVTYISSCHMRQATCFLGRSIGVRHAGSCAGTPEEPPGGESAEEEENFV
Chain of Torsin-1A-interacting protein 1 (Homo sapiens) (Q5JTV8 whole entry, looked up): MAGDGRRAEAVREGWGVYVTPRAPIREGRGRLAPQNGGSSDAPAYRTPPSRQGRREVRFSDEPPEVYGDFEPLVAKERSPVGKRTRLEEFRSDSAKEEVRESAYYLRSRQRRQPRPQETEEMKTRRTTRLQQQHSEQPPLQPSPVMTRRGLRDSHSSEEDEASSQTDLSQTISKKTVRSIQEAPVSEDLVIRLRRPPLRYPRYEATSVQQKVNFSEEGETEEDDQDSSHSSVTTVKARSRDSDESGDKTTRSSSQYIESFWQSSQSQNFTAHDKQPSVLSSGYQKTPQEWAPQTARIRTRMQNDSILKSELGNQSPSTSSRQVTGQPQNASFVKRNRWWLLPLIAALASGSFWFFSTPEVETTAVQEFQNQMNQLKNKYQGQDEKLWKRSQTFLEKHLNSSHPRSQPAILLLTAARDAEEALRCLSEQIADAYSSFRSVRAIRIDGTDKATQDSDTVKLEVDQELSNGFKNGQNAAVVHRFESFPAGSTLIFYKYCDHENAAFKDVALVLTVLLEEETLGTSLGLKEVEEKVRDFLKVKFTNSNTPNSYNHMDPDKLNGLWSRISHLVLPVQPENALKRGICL
Chain of Fibroblast growth factor 10 (Homo sapiens) (O15520 whole entry, looked up): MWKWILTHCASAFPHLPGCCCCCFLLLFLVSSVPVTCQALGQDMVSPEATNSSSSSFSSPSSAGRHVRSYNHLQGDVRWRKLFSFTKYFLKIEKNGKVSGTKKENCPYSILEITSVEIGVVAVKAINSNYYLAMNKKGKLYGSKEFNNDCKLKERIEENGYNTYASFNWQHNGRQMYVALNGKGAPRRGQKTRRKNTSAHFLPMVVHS

| Structure (SMILES) | composite z-score [1] | composite z-score [2] | composite z-score [3] | z-score [4] | composite z-score [5] | composite z-score [6] | composite z-score [7] | composite z-score [8] | composite z-score [9] | composite z-score [10] | composite z-score [11] | z-score [12] | composite z-score [13] | composite z-score [14] | composite z-score [15] | composite z-score [16] | composite z-score [17] | composite z-score [18] | composite z-score [19] | composite z-score [20] |
| --- | --- | --- | --- | --- | --- | --- | --- | --- | --- | --- | --- | --- | --- | --- | --- | --- | --- | --- | --- | --- |
| C=C(COC)/C(=C/C[C@@H](OC(=O)c1ccncc1)c1cccc(OCCO)c1)c1cnc2ccccc2c1 | -0.0365 | 0.432 | 0.347 | -1.36 (inactive) | 1.48 | 1.3 | 1.65 | 1.65 | 0.769 | 1.81 | 0.429 | -3.87 | 1.04 | 1.3 | -0.102 | -0.0161 | 0.259 | 0.581 | 1.54 | 3.87 |
| C=CC[C@@]1(C(=O)N2CCCCC2)N=C(c2ccc(OCCCO)cc2)O[C@@H]1c1ccccc1 | 1.53 | 0.833 | 0.613 | 0.411 (inactive) | 0.497 | 1.29 | 0.0106 | -0.0325 | -0.717 | 0.823 | 0.305 | -1.91 | 0.106 | 0.506 | -0.185 | 0.141 | -0.0243 | 2.01 | 1.87 | 0.497 |
| CCOC(=O)C[C@H]1[C@H](OC(=O)c2ccccc2-c2ccccc2)[C@@H](NC(=O)c2ccc3ccccc3n2)c2cc(OCCCO)ccc2N1C(=O)c1ccc2ccccc2n1 | 0.638 | -0.267 | -0.535 | -1.19 (inactive) | 0.611 | 0.0214 | 0.378 | 0.469 | 0.452 | -0.0055 | 0.437 | -0.863 | 0.152 | -0.0654 | -0.127 | -0.174 | -0.265 | -0.328 | 0.358 | 0.567 |
| C=CC[C@H](OC(=O)Nc1ccc(OC)cc1)c1ccc(O)c2ccccc12 | 1.24 | 0.121 | 0.0255 | 3.32 (inactive) | 0.82 | 1.29 | 0.547 | 1.26 | 0.92 | 1.05 | 1.07 | -3.63 | 0.848 | 0.107 | -0.636 | 0.0511 | 0.0469 | 0.241 | 0.505 | 1.78 |
| O=C1O[C@H](c2ccccc2)[C@H](c2ccccc2)N2[C@H]1[C@@H](C(=O)O)[C@]1(C(=O)Nc3ccccc31)[C@H]2c1ccc(O)cc1 | 0.663 | -0.391 | 0.253 | -0.531 (inactive) | 0.619 | -0.219 | -0.552 | -0.532 | -0.836 | -1.37 | 0.49 | -0.361 | -0.274 | -0.2 | -0.262 | -0.1 | -0.262 | 0.101 | -0.321 | -0.286 |
| CN(C)C(=O)[C@@]1(Cc2ccccc2N=[N+]=[N-])COC(c2ccc(OCCCO)cc2)=N1 | 1.54 | 0.764 | 0.795 | -0.545 (inactive) | 0.629 | 1.05 | 0.0428 | 0.396 | -0.239 | 0.0217 | 1 | -1.69 | -0.475 | 1.32 | 0.202 | 0.212 | 0.661 | -1.05 | 1.04 | 1.55 |
| [N-]=[N+]=NCc1ccccc1C[C@@]1(C(=O)NCCN2CCOCC2)N=C(c2ccc(OCCCO)cc2)O[C@@H]1c1ccccc1N=[N+]=[N-] | 1.15 | 0.75 | 0.45 | -1.7 (inactive) | 0.778 | 1.08 | 0.283 | 0.325 | -0.194 | 0.822 | 1.4 | -3.07 | -0.429 | 1.16 | 0.415 | 0.168 | 0.0141 | 0.78 | 0.948 | 1.89 |
| C=CCNC(=O)[C@H]1[C@@H]2C(=O)O[C@@H](c3ccccc3)[C@@H](c3ccccc3)N2[C@@H](c2ccccc2OCCO)[C@]12C(=O)N(C(=O)OCCOC)c1ccc(C#CC3=CCCCC3)cc12 | 1.39 | 0.683 | 0.521 | -1.85 (inactive) | 0.996 | 1.22 | 0.69 | 1.32 | 1.11 | 1.41 | 1.43 | -3.34 | 0.68 | 1.63 | 0.49 | 0.125 | 0.0915 | 1.12 | 0.794 | 1.4 |
| Cc1ccc(F)cc1S(=O)(=O)N[C@@H]1CCN(Cc2ccc(Oc3ccccc3)cc2)C1 | 0.499 | -0.392 | -0.38 | 1.25 (inactive) | 0.271 | -0.632 | -0.0463 | 0.626 | 0.47 | 0.192 | -1.39 | -3.67 | 0.74 | -1.08 | -0.466 | -0.147 | -0.195 | -0.388 | -0.104 | 0.471 |
| CCCC[C@@H]1C[C@H]1[C@@H](NC(=O)c1cccnc1)c1ccc(-c2ccccc2)cc1 | 0.0651 | -0.161 | 0.993 | -4.22 (inactive) | -1.19 | -1.2 | -1.46 | -1.01 | -1.44 | 0.936 | -0.447 | -1.95 | -1.99 | -0.297 | 0.742 | -0.141 | 2.01 | -0.744 | -1.2 | -0.556 |
| C[N+](C)(C)CCCC[C@@H]1NC(=O)[C@@H]2C[C@H](C(=O)O)[C@H](c3ccc(O)cc3)N2C1=O | -0.72 | 0.0476 | 0.937 | 0.116 (inactive) | -1.57 | -1.32 | -1.04 | 0.0994 | -0.0081 | 0.614 | -3.49 | 0.964 | -0.566 | -0.0386 | 0.305 | -0.197 | -0.141 | -0.359 | 0.136 | 0.0213 |
